Screens deposited in PubChem BioAssay by Buhrlage Lab, Dana-Farber Cancer Institute and Novartis Institutes for BioMedical Research (Cambridge, Mass).
Hits are enriched below; roughly 13% of the tested compounds scored in any of these assays.
USP30 inh = inhibitors of human USP30 deubiquitinase; actives 5.3% (n = 47,000); purified USP30, Ub-rhodamine cleavage fluorescence; inhibition, % at 25 µM; Ubiquitin carboxyl-terminal hydrolase 30 (Homo sapiens), Q70CQ3
USP17 block = inhibitors of human USP17 deubiquitinase. actives 6.5% (n = 47,000). Ubiquitin carboxyl-terminal hydrolase 17-like protein 5 (Homo sapiens), A8MUK1. inhibition, % at 50 µM. purified USP17, Ub-rhodamine cleavage fluorescence, 3 h
USP28 inh = inhibitors of human USP28 deubiquitinase. actives 3% (n = 47,000). purified USP28, Ub-rhodamine cleavage fluorescence, 30 min. AID 1645857, 2021. inhibition, % at 25 µM. Ubiquitin carboxyl-terminal hydrolase 28 (Homo sapiens), Q96RU2
USP8 inh = inhibitors of human USP8 deubiquitinase. inhibition, % at 20 µM. purified USP8, Ub-rhodamine cleavage fluorescence, 30 min. Ubiquitin carboxyl-terminal hydrolase 8 (Homo sapiens), P40818. actives 4.2% (n = 47,000)
Target sequence (P40818 whole entry, looked up): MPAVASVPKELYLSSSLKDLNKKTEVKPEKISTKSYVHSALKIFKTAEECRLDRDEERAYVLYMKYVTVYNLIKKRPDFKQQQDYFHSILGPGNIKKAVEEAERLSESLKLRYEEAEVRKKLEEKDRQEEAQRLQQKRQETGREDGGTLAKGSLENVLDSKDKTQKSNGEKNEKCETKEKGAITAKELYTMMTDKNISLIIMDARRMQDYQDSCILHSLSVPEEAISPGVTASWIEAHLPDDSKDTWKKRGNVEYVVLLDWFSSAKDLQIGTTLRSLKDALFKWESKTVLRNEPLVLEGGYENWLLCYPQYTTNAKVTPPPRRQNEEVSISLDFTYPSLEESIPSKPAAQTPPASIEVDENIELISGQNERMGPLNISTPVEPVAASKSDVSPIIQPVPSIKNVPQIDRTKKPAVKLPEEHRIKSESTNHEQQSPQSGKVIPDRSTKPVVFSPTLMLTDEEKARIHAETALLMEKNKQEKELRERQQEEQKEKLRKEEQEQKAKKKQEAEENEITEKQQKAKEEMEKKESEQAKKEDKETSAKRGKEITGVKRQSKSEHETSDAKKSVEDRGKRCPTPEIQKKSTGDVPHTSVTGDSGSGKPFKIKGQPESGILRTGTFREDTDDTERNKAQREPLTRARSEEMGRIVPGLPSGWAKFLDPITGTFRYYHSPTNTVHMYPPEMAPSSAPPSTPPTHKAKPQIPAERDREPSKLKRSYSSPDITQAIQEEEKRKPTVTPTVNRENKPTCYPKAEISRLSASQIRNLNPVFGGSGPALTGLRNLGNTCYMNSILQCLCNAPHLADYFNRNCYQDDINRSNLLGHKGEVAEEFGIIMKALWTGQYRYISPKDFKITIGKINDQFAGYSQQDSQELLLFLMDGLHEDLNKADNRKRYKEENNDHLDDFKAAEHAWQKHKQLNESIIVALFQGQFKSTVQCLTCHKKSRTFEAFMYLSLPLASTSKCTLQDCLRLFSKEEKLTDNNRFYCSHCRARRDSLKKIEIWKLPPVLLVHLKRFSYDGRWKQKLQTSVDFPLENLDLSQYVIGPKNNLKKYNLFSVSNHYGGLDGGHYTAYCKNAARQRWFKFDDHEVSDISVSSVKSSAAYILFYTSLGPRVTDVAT
Starred values were filed as active, the others as inactive; i = inactive; · = no result given. No stated cut-off is given here; in the data, active means inhibition above about 30%; inactive means the rest.

SMILES | USP30 inh | USP17 block | USP28 inh | USP8 inh
CC(=O)C1C(=O)C=C(c2ccccc2)CC1c1ccccc1 (stereo unspecified) | 3 | 32* | 5 | 11
CCOC(=O)c1ccc(NC(=O)Cc2sc(Nc3ccc(O)cc3)nc2O)cc1 | -13 | 24 | -3 | 0
COc1cc(/C=C/C(=O)O)ccc1O | 7 | -2 | -4 | 5
Cc1ccccc1NC(=O)Cn1c(C)ncc(-c2nc(-c3ccccc3)cs2)c1=O | i | -119 | -173 | -56
CC(C(=O)NCc1ccc2c(c1)OCO2)N1CCN(c2ccc(O)cc2)CC1 (stereo unspecified) | 23 | 73* | 30 | 60*
COc1ccc(-c2cc3c(=O)n(CC(=O)NCCCN4CCCC4)ncn3n2)cc1 | 47* | 60* | 10 | -1
Cc1c(S(=O)(=O)N2CCCC2)cc(C(=O)Nc2ccccc2)n1C | 9 | 46* | 24 | 0
Cc1ccc(Nc2nc(NCc3ccco3)c3ccccc3n2)cc1 | 60* | 82* | 67* | 31*
Cc1cc(C)c2nc(N3CCCC(C(=O)NCc4ccccc4C)C3)sc2c1 (stereo unspecified) | 19 | 33* | 19 | 27
Cc1cccc(S(=O)(=O)Nc2ccc(CCc3nc4ccc(C)cc4[nH]3)cc2)c1 | 1 | -1 | 36* | 6
CCn1cnc2c(-c3ccccc3)cn(CC(=O)NCc3ccc4c(c3)OCO4)c2c1=O | 20 | 51* | 9 | 14
CCOC(=O)c1cnn(-c2ccc(C(=O)Nc3ccc(C)c(Cl)c3)cc2)c1N | 15 | 62* | 13 | 4
O=C(COc1ccc(F)cc1)NC(c1ccc(F)cc1)c1nnc(-c2ccccc2)o1 (stereo unspecified) | 11 | 6 | 5 | -1
Cc1nc(NC2CCCc3ccccc32)c2c3c(sc2n1)CCCC3 (stereo unspecified) | -17 | 3 | -2 | 1
COc1ccc(Oc2cc3n(c(=O)n2)CCc2cc(OC)c(OC)cc2-3)cc1 | -175 | -46 | -123 | -76
Cc1nc(-c2cccc(NC(=O)c3ccc4c(c3)OCO4)c2)no1 | -231 | -48 | -39 | -21
CCN1CCN(C(=O)CN(C)c2nnc(N3CCCCC3=O)s2)CC1 | 8 | 6 | 4 | 11
CCc1cc(=O)n(Cc2cccc(C#N)c2)c(N2CCCC2)n1 | 1 | 4 | 5 | 2
Cc1ccc(CNC(=O)N2CCC(c3nc(C(=O)N4CCCC4)c(C)o3)CC2)cc1 | -4 | -11 | -15 | -10
COc1ccc(-n2cc(C(=O)NC(C)c3ccc4c(c3)OCCO4)c3ccccc3c2=O)cc1 (stereo unspecified) | 36* | 22 | 25 | 11
COc1ccc(C(=O)N2CCN(Cc3cc(=O)n4ccccc4n3)CC2)cc1 | 36* | 20 | 18 | 21
O=c1c2c(-c3ccccc3)csc2ncn1Cc1ccc2c(c1)OCO2 | 17 | 6 | 40* | 1
O=C(Nc1ccc(N2CCC(n3cccc3)CC2)cc1)c1ccccc1 | 2 | 0 | -3 | 30*
O=C(Nc1nnc(C2CC2)s1)c1ccc(OCC2CCCO2)cc1 (stereo unspecified) | -9 | 64* | 0 | 5
Cc1nc(-c2ccccc2)sc1C(=O)COc1ccc(Cl)cc1Br | 16 | 9 | 1 | 12
SMILES | USP30 inh | USP17 block | USP28 inh | USP8 inh
Cc1nn(CC(=O)NCc2ccccc2F)c2ccccc12 | 29 | 51* | 4 | 4
CCOc1ccc(N2Cc3ccc(OC)c(OC)c3C2=O)cc1 | 22 | 38* | 2 | 0
CN[C@H]1CC2(CCN(C(=O)CCCn3cccn3)CC2)OC[C@]1(C)O | 19 | 0 | 79* | -19
COc1cccc2[nH]c(C(=O)Nc3ccc4c(c3)OCCO4)cc12 | -94 | -17 | -13 | -8
CCOC(=O)CNC(=O)N1CCCCCC1c1cccs1 (stereo unspecified) | 4 | -9 | -11 | 0
COc1ccc(CC(=O)Nc2cccc(-c3nc4ncccc4o3)c2)cc1OC | 0 | -26 | 55* | 6
Clc1cccc(CN2CCCn3c(nc4ccccc43)C2)c1 | 0 | 0 | 5 | 6
COc1ccc(-c2[nH]c3ncccc3c2CN(C)Cc2ccncc2)cc1 | 8 | -39 | -16 | 5
COc1ccc(NC(=O)C2CC(=O)Nc3nc(N4CCCCC4)[nH]c(=O)c32)cc1 (stereo unspecified) | -19 | -3 | -20 | -7
COc1cccc(OC)c1C(=O)Nc1cccc(-c2ccc(N3CCN(C)CC3)nn2)c1 | -13 | 41* | 4 | 16
Cc1cccc(C(=O)Nc2ccc(Sc3ccccc3Cl)cc2)c1 | 21 | 13 | 11 | 10
O=C1CN(Cc2ccccc2)S(=O)(=O)c2ccccc2N1Cc1ccccc1F | 17 | -6 | -2 | -8
CC(C(=O)NCc1ccc2c(c1)OCO2)n1nc(-c2ccccc2)c2cc(Cl)ccc21 (stereo unspecified) | 25 | 35* | 16 | 2
O=c1[nH]c(C2CCN(S(=O)(=O)c3cccc4ccccc34)CC2)nc2c1nnn2Cc1ccccc1Cl | 31* | 2 | 33* | 3
Cc1cc(C)c(NC(=O)CSc2nc3cn(C)nc3c(=O)n2CC2CC2)c(C)c1 | 70* | 61* | 18 | 42*
Cc1ccccc1NC(=O)C(C)c1c(C)n[nH]c1C (stereo unspecified) | 15 | 5 | 4 | 1
O=S(=O)(c1ccc(Cl)c(Cl)c1)N1CCN(c2ccnc3cc(Cl)ccc23)CC1 | -2 | -18 | -10 | -73
Cc1ccc(C(=O)N2CCc3cc(-c4nc(NC(=O)CN5CCCCCC5)sc4C)ccc32)cc1 | 3 | 13 | 5 | 6
Cc1cc(=O)n(CC(=O)Nc2ccccc2)c(Nc2ccc(C)c(C)c2)n1 | 8 | 1 | -7 | -31
CCCn1c(=O)c(-c2ccc(C(=O)NCc3ccc(OC)cc3)cc2)nc2cccnc21 | 32* | 87* | 13 | 65*
CC1=C(C(=O)OC2CCCCCC2)C(c2ccccc2[N+](=O)[O-])CC(=O)N1 (stereo unspecified) | 5 | 9 | 7 | 62*
NS(=O)(=O)c1cc(C(=O)OCC(=O)NC2CCCc3ccccc32)ccc1Cl (stereo unspecified) | 32* | 55* | 13 | 2
CC(C)Cc1nnc(NC(=O)C2CC(=O)N(CCc3ccc(F)cc3)C2)s1 (stereo unspecified) | 4 | -4 | 3 | -10
O=C(Nc1ccc(Cl)c(Cl)c1)c1cccc(N2CCCCS2(=O)=O)c1 | -5 | 3 | 34* | -2
CN(Cc1ccccc1)S(=O)(=O)c1ccc(S(=O)(=O)N2CCN(C(=O)c3cccnc3)CC2)cc1 | 74* | 23 | 20 | 1
